Measurements reported in PubChem BioAssay.
Activity calls are given as the source filed them. Rule as the data show it, unless noted: active = inhibition above about 42%; inactive = the rest.

Experiments:
[1] = target: Nuclear receptor coactivator 3 (Homo sapiens) (UniProt Q9Y6Q9); experiment: NCOA3 GAL4-fusion reporter inhibition – cell-based, luminescence, quadruplicate, confirmation (AID 588792;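 active = mean inhibition over 43.08%, the solvent-only control mean plus 3 SD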;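 also: 0% = DMSO treated cells and 100% = gossypol at 36 µM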); details: HEK293 GAL4-SRC3 luciferase reporter, at 3.6 µM, stronger effect = higher value
[2] = tested on: transactivating tegument protein VP16 (Human herpesvirus 1), Gal4-VP16 luciferase reporter; experiment: repression of VP16-driven luciferase reporter – cell-based, luminescence, high throughput, counter-screen for SRC3 inhibitor project (AID 588794; in the data active = inhibition above about 30%); details: mammalian cells, at 3.6 µM, stronger effect = higher value
[3] = StAR promoter reporter inhibitors, counter-screen for LRH-1 inverse agonist project, cell-based, luminescence, high throughput (AID 651611; in the data active = inhibition above about 28%); details: StAR promoter luciferase reporter counterscreen, at 3.6 µM, stronger effect = higher value
[4] = target: Nuclear receptor subfamily 5 group A member 2 (Homo sapiens) (UniProt O00482); experiment: NR5A2 activity suppression in reporter cells – cell-based, luminescence, confirmation (AID 651613); details: cell-based LRH-1 luciferase reporter, inverse agonism; at 3.6 µM; stronger effect = higher value;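 also: HEK293T cells co-transfected with LRH-1 and StAR promoter luciferase reporter; 0% = vehicle wells and 100% = parental cells lacking receptor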
[5] = target: Steroidogenic factor 1 (Homo sapiens) (UniProt Q13285); experiment: inverse agonism at SF1 nuclear receptor – cell-based, luminescence, high throughput, counter-screen for LRH-1 inverse agonist project (AID 651614; in the data active = inhibition above about 44%;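 also: cells cotransfected with StAR promoter reporter and SF1 expression vector; 0% = vehicle on cells with receptor and 100% = vehicle on cells lacking receptor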); details: cell-based SF1 luciferase reporter, at 3.6 µM, stronger effect = higher value
[6] = compounds suppressing VP16-driven luciferase signal – cell-based, luminescence, high throughput, counter-screen for LRH-1 inverse agonist project (AID 651615; in the data active = inhibition above about 33%); details: Gal4-VP16 luciferase reporter cells, at 3.6 µM, stronger effect = higher value
[7] = tested on: transactivating tegument protein VP16 (Human herpesvirus 1); experiment: compounds suppressing VP16-driven luciferase signal – cell-based, luminescence, single concentration, counter-screen for SRC2 inhibitor project (AID 652007; in the data active = inhibition above about 36%); details: cell-based VP16 transactivation luciferase reporter, at 8.9 µM, stronger effect = higher value
[8] = target: Nuclear receptor coactivator 2 (Homo sapiens) (UniProt Q15596); experiment: inhibition of GAL4-SRC2 driven luciferase expression – cell-based, luminescence, HEK293, triplicate, confirmation (AID 652008;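 active = mean inhibition above 46.5%, the solvent-only control mean plus 3 SD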;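 also: 0% = DMSO-treated cells and 100% = Gossypol at 36 µM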); details: HEK293 GAL4-SRC2 luciferase reporter, at 8.9 µM, stronger effect = higher value

Measured: inhibition

Sequence of Nuclear receptor coactivator 3 (Homo sapiens) (Q9Y6Q9 whole entry, looked up, the tested form may be a part): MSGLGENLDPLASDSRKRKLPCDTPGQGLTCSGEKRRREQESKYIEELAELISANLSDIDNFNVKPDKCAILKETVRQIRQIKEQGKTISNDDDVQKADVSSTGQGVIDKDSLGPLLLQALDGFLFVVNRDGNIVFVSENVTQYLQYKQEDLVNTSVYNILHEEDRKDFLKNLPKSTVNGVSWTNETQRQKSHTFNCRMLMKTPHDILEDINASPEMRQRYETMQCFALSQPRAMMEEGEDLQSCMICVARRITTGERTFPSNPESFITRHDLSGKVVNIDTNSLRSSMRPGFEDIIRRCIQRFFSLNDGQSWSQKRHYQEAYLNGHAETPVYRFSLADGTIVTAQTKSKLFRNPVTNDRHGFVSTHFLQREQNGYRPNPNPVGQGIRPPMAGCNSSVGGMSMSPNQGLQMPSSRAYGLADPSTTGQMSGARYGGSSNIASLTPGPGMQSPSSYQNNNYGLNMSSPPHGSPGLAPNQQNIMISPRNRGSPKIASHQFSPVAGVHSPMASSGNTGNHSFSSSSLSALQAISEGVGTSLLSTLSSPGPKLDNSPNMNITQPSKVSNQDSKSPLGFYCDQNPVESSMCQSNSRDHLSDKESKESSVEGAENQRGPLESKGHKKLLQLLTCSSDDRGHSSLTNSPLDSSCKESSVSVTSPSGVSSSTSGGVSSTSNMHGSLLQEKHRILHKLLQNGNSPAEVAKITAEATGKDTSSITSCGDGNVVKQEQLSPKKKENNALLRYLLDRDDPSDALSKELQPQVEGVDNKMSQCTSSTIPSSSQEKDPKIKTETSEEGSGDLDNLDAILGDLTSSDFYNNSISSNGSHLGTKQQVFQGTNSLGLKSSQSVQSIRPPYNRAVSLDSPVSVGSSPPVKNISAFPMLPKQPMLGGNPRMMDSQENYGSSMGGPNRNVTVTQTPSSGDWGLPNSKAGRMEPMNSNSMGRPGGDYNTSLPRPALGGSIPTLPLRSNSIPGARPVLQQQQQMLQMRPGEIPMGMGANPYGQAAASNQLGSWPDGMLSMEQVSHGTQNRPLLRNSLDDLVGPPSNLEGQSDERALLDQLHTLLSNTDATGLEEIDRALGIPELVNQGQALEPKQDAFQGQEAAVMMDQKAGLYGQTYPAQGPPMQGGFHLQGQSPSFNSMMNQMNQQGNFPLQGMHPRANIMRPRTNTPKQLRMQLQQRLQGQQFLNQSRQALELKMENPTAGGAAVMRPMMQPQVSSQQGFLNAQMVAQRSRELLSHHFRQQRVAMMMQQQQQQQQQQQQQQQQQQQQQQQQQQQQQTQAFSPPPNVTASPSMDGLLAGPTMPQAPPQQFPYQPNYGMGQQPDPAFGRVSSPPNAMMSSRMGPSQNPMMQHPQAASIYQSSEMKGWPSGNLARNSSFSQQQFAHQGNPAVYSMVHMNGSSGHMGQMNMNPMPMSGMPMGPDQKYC
Sequence of Nuclear receptor coactivator 2 (Homo sapiens) (Q15596 whole entry, looked up, the tested form may be a part): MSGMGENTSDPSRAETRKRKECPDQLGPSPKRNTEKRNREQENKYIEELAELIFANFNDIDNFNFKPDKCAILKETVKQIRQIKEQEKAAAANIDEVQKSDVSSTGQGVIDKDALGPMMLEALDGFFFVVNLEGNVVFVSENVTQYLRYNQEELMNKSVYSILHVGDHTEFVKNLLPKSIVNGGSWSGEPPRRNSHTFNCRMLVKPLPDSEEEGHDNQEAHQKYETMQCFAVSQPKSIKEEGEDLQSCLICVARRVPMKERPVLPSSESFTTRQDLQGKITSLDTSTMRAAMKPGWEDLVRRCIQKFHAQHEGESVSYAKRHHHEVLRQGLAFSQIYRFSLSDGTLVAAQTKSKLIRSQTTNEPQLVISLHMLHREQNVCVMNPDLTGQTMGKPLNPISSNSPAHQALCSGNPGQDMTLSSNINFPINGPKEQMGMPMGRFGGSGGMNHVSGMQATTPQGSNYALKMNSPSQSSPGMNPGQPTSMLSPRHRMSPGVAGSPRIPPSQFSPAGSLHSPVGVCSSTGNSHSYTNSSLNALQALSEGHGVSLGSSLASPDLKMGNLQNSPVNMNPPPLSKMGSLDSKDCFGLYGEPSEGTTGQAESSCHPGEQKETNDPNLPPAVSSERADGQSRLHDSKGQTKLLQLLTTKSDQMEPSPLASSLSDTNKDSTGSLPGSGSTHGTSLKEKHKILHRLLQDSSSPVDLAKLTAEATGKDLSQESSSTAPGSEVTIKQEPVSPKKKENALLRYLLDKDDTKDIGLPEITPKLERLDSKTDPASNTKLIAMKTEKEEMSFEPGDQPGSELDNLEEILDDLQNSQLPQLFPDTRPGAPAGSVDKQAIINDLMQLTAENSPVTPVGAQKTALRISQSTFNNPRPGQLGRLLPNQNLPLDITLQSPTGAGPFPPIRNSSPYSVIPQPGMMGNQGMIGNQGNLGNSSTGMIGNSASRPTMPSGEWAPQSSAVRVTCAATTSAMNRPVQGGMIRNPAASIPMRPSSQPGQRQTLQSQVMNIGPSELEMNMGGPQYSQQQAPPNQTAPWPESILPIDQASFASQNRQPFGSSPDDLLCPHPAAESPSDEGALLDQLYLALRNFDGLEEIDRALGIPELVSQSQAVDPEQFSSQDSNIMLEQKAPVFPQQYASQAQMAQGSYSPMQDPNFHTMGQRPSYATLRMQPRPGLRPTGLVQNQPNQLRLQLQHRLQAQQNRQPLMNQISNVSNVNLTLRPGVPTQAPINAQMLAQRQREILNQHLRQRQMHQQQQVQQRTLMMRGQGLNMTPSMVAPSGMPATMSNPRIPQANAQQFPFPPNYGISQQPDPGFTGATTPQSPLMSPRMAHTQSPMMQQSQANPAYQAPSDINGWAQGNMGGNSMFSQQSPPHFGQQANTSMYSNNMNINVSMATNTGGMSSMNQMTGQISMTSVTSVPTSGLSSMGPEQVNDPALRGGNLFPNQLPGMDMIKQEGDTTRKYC
Sequence of Nuclear receptor subfamily 5 group A member 2 (Homo sapiens) (O00482 whole entry, looked up): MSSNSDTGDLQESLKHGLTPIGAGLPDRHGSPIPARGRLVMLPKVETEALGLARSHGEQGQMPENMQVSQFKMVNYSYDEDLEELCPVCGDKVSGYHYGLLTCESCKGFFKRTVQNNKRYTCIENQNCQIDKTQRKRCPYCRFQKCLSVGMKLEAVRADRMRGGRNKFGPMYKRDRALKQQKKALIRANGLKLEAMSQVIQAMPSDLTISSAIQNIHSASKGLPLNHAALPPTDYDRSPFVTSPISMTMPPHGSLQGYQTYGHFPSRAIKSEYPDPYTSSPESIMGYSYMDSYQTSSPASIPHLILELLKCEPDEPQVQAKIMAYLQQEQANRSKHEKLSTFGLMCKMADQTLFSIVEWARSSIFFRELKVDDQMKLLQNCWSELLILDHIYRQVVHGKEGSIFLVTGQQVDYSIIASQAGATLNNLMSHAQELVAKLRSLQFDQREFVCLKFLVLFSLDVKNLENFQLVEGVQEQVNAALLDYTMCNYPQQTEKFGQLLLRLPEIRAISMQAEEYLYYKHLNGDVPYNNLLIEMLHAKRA
Sequence of Steroidogenic factor 1 (Homo sapiens) (Q13285 whole entry, looked up, the tested form may be a part): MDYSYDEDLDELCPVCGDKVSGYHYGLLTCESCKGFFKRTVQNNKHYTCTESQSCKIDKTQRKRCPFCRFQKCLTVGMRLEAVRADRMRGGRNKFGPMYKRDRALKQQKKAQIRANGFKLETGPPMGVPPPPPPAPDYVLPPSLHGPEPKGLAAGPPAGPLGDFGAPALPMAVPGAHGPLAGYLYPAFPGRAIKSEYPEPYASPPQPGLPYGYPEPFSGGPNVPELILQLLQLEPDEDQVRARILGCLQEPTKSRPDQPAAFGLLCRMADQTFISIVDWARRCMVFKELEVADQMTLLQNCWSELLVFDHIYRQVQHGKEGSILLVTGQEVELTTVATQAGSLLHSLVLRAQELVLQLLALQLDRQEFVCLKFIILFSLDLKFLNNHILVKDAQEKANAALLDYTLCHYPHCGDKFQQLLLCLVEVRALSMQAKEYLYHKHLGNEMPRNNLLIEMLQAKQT

CCN(CC)c1ccc(/C=N/NC(=O)c2c(Cl)cnn2C)c(O)c1
active: [1] 64.2% | [2] 72.8% | [3] 83% | [4] 96.4% | [5] 79.9% | [6] 60.9%

O=C(Nc1sc2c(c1C(=O)O)CCCCC2)c1ccccc1
inactive: [1] -1.12% | [2] 24.2% | [3] 1.22%
active: [4] 57% | [5] 59% | [6] 53.1%

O=S(=O)(NCC1CCCO1)c1ccc(-c2ccc(S(=O)(=O)NCC3CCCO3)cc2)cc1 (stereo unspecified)
inactive: [1] 9.93% | [3] 24.6%
active: [2] 41.9% | [4] 69.5% | [5] 61.2% | [6] 56.7%

Cc1cc(C(=O)NC2CCCc3c2cnn3-c2ccc(C)c(C)c2)n(C)n1 (stereo unspecified)
inactive: [1] 21.1%
active: [2] 52.5% | [3] 33.4% | [4] 62% | [5] 57.4% | [6] 67.1%

COC(=O)/C=C/C(=O)Nc1cccc(C(F)(F)F)c1
active: [3] 46.8% | [4] 46.6% | [5] 58.7%
inactive: [1] 4.81% | [2] 6.7% | [6] 28.6% | [7] 25.8% | [8] 20.4%

CCOc1ccc(-n2c(-c3ccc(Br)cc3)c[n+]3c2CCCCC3)cc1
inactive: [1] 26.1% | [2] 24.1% | [3] 22.8%
active: [4] 104% | [5] 60.1% | [6] 67.5%

Cc1cc(C)c(S(=O)(=O)/N=C2\C=C(Nc3ccc(C(=O)O)cc3)C(=O)c3ccccc32)c(C)c1
active: [3] 40.8% | [4] 61.8% | [5] 61% | [6] 43.8%
inactive: [1] 12.8% | [2] 11.8% | [7] 6.44% | [8] 1.79%

Cc1ccccc1C(=O)N/N=C/c1ccc([N+](=O)[O-])s1
inactive: [1] 6.45% | [2] 8.35% | [6] 24.8%
active: [3] 46.1% | [4] 73.2% | [5] 65% | [7] 64.2% | [8] 63.1%

Clc1ccc(C2=Nn3c(nnc3-c3n[nH]c4c3CCC4)SC2)cc1
active: [3] 61.5% | [4] 46.5% | [5] 66.8%
inactive: [1] 28.4% | [2] -31.7% | [6] -54.9%

O=C(Nc1ccc(S(=O)(=O)Nc2ccccc2)cc1)c1ccc(CN2CCOCC2)cc1
inactive: [1] 9.71% | [3] 21.8%
active: [2] 36% | [4] 56.4% | [5] 57.4% | [6] 57.6%

O=C(Nc1ccc(F)cc1)Nc1cc(OCC(F)(F)F)cc(OCC(F)(F)F)c1
inactive: [1] 17%
active: [2] 29.6% | [3] 53.8% | [4] 98.5% | [5] 75.6% | [6] 78%

Cc1cc(Br)c(OCc2ccc(C(=O)N/N=C/c3ccc[nH]3)cc2)c(Br)c1
active: [1] 51.8% | [2] 71.7% | [3] 76.5% | [4] 101% | [5] 88.5% | [6] 85.5%

O=C(OCC12CC3CC(CC(C3)C1)C2)c1ccc(NCc2cc(O)ccc2O)cc1
active: [1] 88.3% | [2] 47.5% | [3] 48.6% | [4] 56.9% | [5] 67.2% | [6] 72.7% | [7] 97% | [8] 96.5%

CCOC(=O)C(=CNc1ccc(NC2=NCC(C)S2)cc1)C(=O)OCC (stereo unspecified)
inactive: [2] 24.9% | [3] -39.4%
active: [1] 60.3% | [4] 69.1% | [5] 70.9% | [6] 36.8%

CC(C)N(c1ccccc1)c1ccc(NC(=O)CCl)cc1
active: [3] 32.8% | [4] 72.4% | [5] 60.9%
inactive: [1] 29.3% | [2] -9.17% | [6] -7.77% | [7] 17.1% | [8] 33.1%

Cn1c(CCN2CCN(c3ccccn3)CC2)nc2cc(NC(=O)COc3ccc(Cl)cc3)ccc21
inactive: [1] 18%
active: [2] 33.9% | [3] 29.2% | [4] 49.8% | [5] 51.4% | [6] 51.6%

CC(C)CCOc1cccc(OCC(=O)Nc2ccncc2)c1
active: [2] 35.9% | [4] 61% | [5] 60.3% | [6] 58.9%
inactive: [1] -1.73% | [3] 21.4% | [7] 27.6% | [8] 38%

c1ccc(CNc2nc(-c3ccccn3)nc3ccccc23)cc1
inactive: [1] 21.8%
active: [2] 29.9% | [3] 68.7% | [4] 76.8% | [5] 84.3% | [6] 66.5%

CCOc1ccc(-c2c[n+]3c(n2-c2ccccc2)CCCCC3)cc1
active: [2] 43.8% | [4] 94.5% | [5] 69.1% | [6] 66.9%
inactive: [1] 28.4% | [3] 22.6%

CCOc1ccc(Nc2cc(C)nc(-n3nc(C)cc3C)n2)cc1
active: [3] 46.8% | [4] 52.9% | [5] 64.8% | [6] 57.4%
inactive: [1] 32.9% | [2] 8.98% | [7] -8.07% | [8] 16.3%

C=C1C(=O)[C@]23C[C@H]1CCC2[C@@]1(C)C(C[C@@H]3O)[C@](C)(C(=O)OC)CC[C@@H]1OC(C)=O (stereo partly specified)
active: [1] 62.7% | [2] 44.9% | [3] 61.7% | [4] 70.7% | [5] 80.6% | [6] 76.2% | [7] 83.2% | [8] 99%

NS(=O)(=O)c1ccc(Sc2nc3ccccc3s2)c([N+](=O)[O-])c1
active: [1] 53.3% | [3] 78.7% | [4] 75.3% | [5] 67.5% | [6] 55.2% | [8] 58.3%
inactive: [2] 27.4% | [7] 33%

CCOc1cc(/C=C2\N=C(SC(C)C(N)=O)N(c3ccc(OC(F)F)cc3)C2=O)ccc1O (stereo unspecified)
inactive: [1] 27.6%
active: [2] 58% | [3] 59.3% | [4] 65.4% | [5] 73% | [6] 73.1%

CCNc1nc(NC(C)(C)C)nc(SC(C(C)=O)C(C)=O)n1
inactive: [1] 23.3%
active: [2] 32% | [3] 60.2% | [4] 72.4% | [5] 64.2% | [6] 49.4%

C[n+]1c2n(c3ccccc31)N=C(c1cc(C(C)(C)C)c(O)c(C(C)(C)C)c1)CS2
active: [1] 81.1% | [2] 84.6% | [3] 81.7% | [4] 106% | [5] 95% | [6] 90%

COc1cccc(CNc2nc3cc(-c4cnn(Cc5ccccc5)c4)sc3c(=O)n2C)c1
inactive: [1] 6.76%
active: [2] 30.1% | [3] 32.4% | [4] 47.3% | [5] 52% | [6] 46.9%

Cc1ccc(NC2=C(N3CCCCC3)C(=O)c3ccccc3C2=O)cc1
inactive: [1] -30.8% | [2] -15% | [3] -37.9% | [4] 12.3% | [5] -5.93% | [6] -11.3%

O=C(NCc1cccnc1)/C(=C\c1ccc(-c2cccc(Cl)c2)o1)S(=O)(=O)c1ccccc1
active: [3] 61.8% | [4] 87.1% | [5] 89.3% | [6] 74.9% | [7] 44% | [8] 53.1%
inactive: [1] 37.8% | [2] 13.6%

CCCCC(=O)NC(c1ccc(OC)cc1)c1ccc2cccnc2c1O (stereo unspecified)
inactive: [1] 28.5% | [2] 14.8% | [3] 8.78% | [4] 17.3% | [5] 18.6% | [6] 27%

Cc1ccc(S(=O)(=O)/C(=C/Cl)NC(=O)c2ccccc2)cc1
active: [3] 42.9% | [4] 57.7% | [5] 51.5% | [6] 38.8% | [7] 38.9% | [8] 60.8%
inactive: [1] 26% | [2] 26.9%

O=C(N/N=C\c1ccc([N+](=O)[O-])s1)c1cncc(Br)c1
inactive: [1] 32.5% | [2] 22.9%
active: [3] 57.4% | [4] 79.7% | [5] 72.9% | [6] 56.9%

COc1cc(/C=C/C(=O)c2ccc(C)cc2)ccc1OCC#N
inactive: [1] 31.2% | [3] 23.6% | [4] 29.3% | [5] 36.5% | [7] 28% | [8] 29.4%
active: [2] 41.2% | [6] 44.4%

S=C(NCCCc1cnc[nH]1)NCCCN(Cc1ccc(Cl)cc1)c1ccc(Br)cn1
active: [1] 83.9% | [2] 57.4% | [3] 91.2% | [4] 102% | [5] 96.4% | [6] 82.4% | [8] 51.4%
inactive: [7] -0.33%

O=C(CCl)N(c1ccccc1)C1CCCCC1
inactive: [1] 30.5% | [2] -7.5% | [6] 16.5%
active: [3] 43.5% | [4] 70.4% | [5] 66.2% | [7] 55.6% | [8] 57.8%

CCOC(=O)c1sc(N(Cc2ccccc2)C(=O)COC(=O)c2ccc(O)cc2)nc1C
active: [1] 69.3% | [2] 37.4% | [4] 55.2% | [5] 61.2% | [6] 37.1%
inactive: [3] -92.1%

Cc1ncc(CO)c(/C=N/NC(=O)c2cc3c(s2)CCCC3)c1O
active: [3] 76.8% | [4] 94.7% | [5] 77.2% | [6] 82.6%
inactive: [1] 40.9% | [2] 27.7%

COc1ccc(-c2c[n+](CC(=O)OC3CC(C)CCC3C(C)C)c3n2CCC3)cc1 (stereo unspecified)
active: [2] 42.1% | [4] 95.2% | [5] 62.6% | [6] 56.7%
inactive: [1] 22.9% | [3] 20.9%

COc1ccc(NC(=O)c2cc(-c3cc(Cl)ccc3C)n[nH]2)cc1OC
inactive: [1] 20.2%
active: [2] 50.6% | [3] 30.7% | [4] 57% | [5] 61.1% | [6] 64.4%
